A short description of experiment [1]: NCI Yeast Anticancer Drug Screen. Data for the rad50 strain (AID 155).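 Note: 0% = growth of vehicle-only cultures of the same strain.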 The note with it: S. cerevisiae rad50 strain growth inhibition, hits give high values. Summed up: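 Compounds were tested on a yeast strain with an engineered DNA damage repair alteration; the reported value is growth inhibition normalised to vehicle treatment.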
The nature of experiment [2]: NCI Yeast Anticancer Drug Screen. Data for the mec2-1 strain (AID 157). The note with it: S. cerevisiae mec2-1 strain, hits give high values. The method, boiled down: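 Readout is yeast growth inhibition, normalised to vehicle-treated controls, in the mec2-1 strain exposed to compound.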
A short description of experiment [3]: NCI Yeast Anticancer Drug Screen. Data for the sgs1 mgt1 strain (AID 161).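 Note: 0% = growth of cultures given vehicle only.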 The note with it: S. cerevisiae sgs1 mgt1 strain, hits give high values. Summed up:
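Percent growth inhibition was derived by comparing compound-exposed mutant yeast with vehicle-exposed cultures. The strain carries alterations in DNA damage repair.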

Experiment [4] is described as follows: NCI Yeast Anticancer Drug Screen. Data for the cln2 rad14 strain (AID 165).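 Note: 0% = growth equal to vehicle treated cultures.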 The note with it: S. cerevisiae cln2 rad14 strain, hits give high values. The method, boiled down: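 Relative to vehicle controls, growth inhibition of compound-treated cln2 rad14 yeast was recorded.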
The nature of experiment [5]: NCI Yeast Anticancer Drug Screen. Data for the bub3 strain (AID 167). The conditions noted are these: S. cerevisiae bub3 mutant strain, hits give high values. Summed up:
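Growth of a checkpoint-deficient yeast mutant is measured after compound exposure. Values represent inhibition relative to vehicle.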

The nature of experiment [6]: NCI Yeast Anticancer Drug Screen. Data for the mlh1 rad18 strain (AID 175). The conditions noted are these: S. cerevisiae mlh1 rad18 strain growth inhibition, hits give high values. Summed up: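 Test agents were incubated with a yeast strain of defined genotype (DNA damage repair defect). Inhibition of growth was derived by comparison with vehicle-exposed cultures.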

Setting [7] is: at 5.0 µM (retest, dose inferred, filed as 0.5).
Where [8] appears, read: at 50.0 µM (retest, dose inferred, filed as 5.0).

About 79,000 compounds went through this panel and 15% of them were active in at least one assay; those are over-represented in the sample as a whole. Values without a mark were called inactive. The source made the active and inactive calls. Cut-off read from the data, not from the text of the source: active = growth inhibition above about 70%; inactive = the rest.

As for `O=[N+]([O-])c1ccc(-c2cccc(Cl)c2)c([N+](=O)[O-])c1`, the growth inhibition is 6% in experiment [1] (setting [7]); 98% (active) in experiment [1] (setting [8]); 99.3% (active) in experiment [1] (at 50.0 µM); -3% in experiment [2] (setting [7]); 99% (active) in experiment [2] (setting [8]); 99% (active) in experiment [2] (at 50.0 µM). Also, the growth inhibition was 13% in experiment [3] (setting [7]); 99% (active) in experiment [3] (setting [8]); 99.2% (active) in experiment [3] (at 50.0 µM); -17% in experiment [4] (setting [7]); 98% (active) in experiment [4] (setting [8]); 91% (active) in experiment [4] (at 50.0 µM). Moreover, the growth inhibition in experiment [5] (setting [7]) was 9%; in experiment [5] (setting [8]), 99% (active); in experiment [5] (at 50.0 µM), 98.8% (active); in experiment [6] (setting [7]), 2%; in experiment [6] (setting [8]), 98% (active); in experiment [6] (at 50.0 µM) it was 97.9% (active).

Consider `Sc1c(Br)cc(Br)cc1Br.[Ag]`, for which the growth inhibition in experiment [1] (setting [7]) was 7%; in experiment [1] (setting [8]) it was 99% (active); in experiment [1] (at 50.0 µM) it was 31.6%; in experiment [2] (setting [7]) it was 6%; in experiment [2] (setting [8]), 100% (active); in experiment [2] (at 50.0 µM), 30.9%. The growth inhibition in experiment [3] (setting [7]) is 26%; in experiment [3] (setting [8]), 99% (active); in experiment [3] (at 50.0 µM), 72.4% (active); in experiment [4] (setting [7]), 6%; in experiment [4] (setting [8]) it was 99% (active); in experiment [4] (at 50.0 µM), 14.6%. Further, the growth inhibition is -1% in experiment [5] (setting [7]); 100% (active) in experiment [5] (setting [8]); 30.7% in experiment [5] (at 50.0 µM); 19% in experiment [6] (setting [7]); 99% (active) in experiment [6] (setting [8]); 59.5% in experiment [6] (at 50.0 µM).

For `CCCCCCCCCCCCCCCC[N+](C)(C)c1ccccc1`, the growth inhibition in experiment [1] (setting [7]) is 98% (active); in experiment [1] (setting [8]), 98% (active); in experiment [1] (at 50.0 µM), 91.1% (active); in experiment [2] (setting [7]), 98% (active); in experiment [2] (setting [8]), 99% (active); in experiment [2] (at 50.0 µM) it was 90.7% (active). The growth inhibition in experiment [3] (setting [7]) was 99% (active); in experiment [3] (setting [8]), 99% (active); in experiment [3] (at 50.0 µM), 90.4% (active); in experiment [4] (setting [7]), 98% (active); in experiment [4] (setting [8]), 99% (active); in experiment [4] (at 50.0 µM) it was 86.2% (active). Further, the growth inhibition in experiment [5] (setting [7]) is 99% (active); in experiment [5] (setting [8]), 99% (active); in experiment [5] (at 50.0 µM) it was 92.8% (active); in experiment [6] (setting [7]), 98% (active); in experiment [6] (setting [8]), 98% (active); in experiment [6] (at 50.0 µM), 92.2% (active).

As to `C=C1C(=O)O[C@@H]2C[C@@]3(C)CCC[C@H](C)C3=C[C@H]12`, the growth inhibition in experiment [1] (setting [7]) was 11%; in experiment [1] (setting [8]), 91% (active); in experiment [1] (at 50.0 µM), 50.5%; in experiment [2] (setting [7]) it was 23%; in experiment [2] (setting [8]), 98% (active); in experiment [2] (at 50.0 µM) it was 67.2%. Also, the growth inhibition in experiment [3] (setting [7]) is 24%; in experiment [3] (setting [8]) it was 98% (active); in experiment [3] (at 50.0 µM), 81.7% (active); in experiment [4] (setting [7]), 6%; in experiment [4] (setting [8]) it was 64%; in experiment [4] (at 50.0 µM) it was 41.5%. Besides, the growth inhibition in experiment [5] (setting [7]) was 4%; in experiment [5] (setting [8]) it was 95% (active); in experiment [5] (at 50.0 µM) it was 81.3% (active); in experiment [6] (setting [7]), 14%; in experiment [6] (setting [8]) it was 96% (active); in experiment [6] (at 50.0 µM) it was 68.5%.

Regarding `CN=S(=O)(OCCCCOS(=O)(=NC)c1ccccc1)c1ccccc1` (stereo not drawn), the growth inhibition in experiment [1] (setting [7]) is 16%; in experiment [1] (setting [8]) it was 26%; in experiment [1] (at 50.0 µM), 47.6%; in experiment [2] (setting [7]), 9%; in experiment [2] (setting [8]), 8%; in experiment [2] (at 50.0 µM), -2.25%. Also, the growth inhibition in experiment [3] (setting [7]) was 20%; in experiment [3] (setting [8]) it was 28%; in experiment [3] (at 50.0 µM) it was -18.1%; in experiment [4] (setting [7]) it was 8%; in experiment [4] (setting [8]) it was 10%; in experiment [4] (at 50.0 µM), -12.4%. The growth inhibition was 11% in experiment [5] (setting [7]); 10% in experiment [5] (setting [8]); -29.3% in experiment [5] (at 50.0 µM); 39% in experiment [6] (setting [7]); 40% in experiment [6] (setting [8]); -52.3% in experiment [6] (at 50.0 µM).

`S=c1[nH]c(-c2ccccc2)cs1`: the growth inhibition in experiment [1] (setting [7]) was -2%; in experiment [1] (setting [8]), 77% (active); in experiment [1] (at 50.0 µM), 79.5% (active); in experiment [2] (setting [7]), 0%; in experiment [2] (setting [8]) it was 71% (active); in experiment [2] (at 50.0 µM), 85.1% (active). Besides, the growth inhibition in experiment [3] (setting [7]) is 0%; in experiment [3] (setting [8]) it was 83% (active); in experiment [3] (at 50.0 µM) it was 92% (active); in experiment [4] (setting [7]), -15%; in experiment [4] (setting [8]), 73% (active); in experiment [4] (at 50.0 µM), 80.2% (active). The growth inhibition was -24% in experiment [5] (setting [7]); 89% (active) in experiment [5] (setting [8]); 74% (active) in experiment [5] (at 50.0 µM); 1% in experiment [6] (setting [7]); 89% (active) in experiment [6] (setting [8]); 89.5% (active) in experiment [6] (at 50.0 µM).

These data come from PubChem BioAssay (NCI).
